In PubChem BioAssay AID504397 (Broad Institute, 2011):
Measured potencies and affinities stand elsewhere. Activity calls are given as the source filed them. The rule behind the calls is not given here.

Test: mammalian cell cytotoxicity, dose response, cytotoxicity control, plate reader, cherry-pick samples (AID 504397)
Settings: plate reader viability; series mostly up to 35 µM

Structure (SMILES)	outcome
COc1ccc(-n2nc(C(=O)NCC(=O)N3CCC(C)CC3)c3ccccc3c2=O)cc1	inactive
CS(=O)(=O)Cc1ccc(C(=O)N(CCc2ccccc2)Cc2ccccc2)cc1	inactive
CCn1cc(/C=C(\NC(=O)c2ccccc2F)C(=O)N2CCOCC2)c2ccccc21	inactive
CC1(c2ccc(OCC#N)cc2)C=C(c2ccc(OCC#N)cc2)n2nc(C(F)(F)F)nc2N1 (stereo unspecified)	inactive
Cc1ccc(C(=O)c2c3ccc(C(F)(F)F)cc3nn2CCC(N)=O)cc1	inactive
N/C(Cc1ccc([N+](=O)[O-])cc1)=N\OC(=O)c1ccc2ccccc2c1	inactive
O=c1c(-c2ccccc2)c(O)c2ccccc2n1-c1ccccc1	inactive
O=[N+]([O-])c1ccc(-c2cnc(SC(c3ccccc3)c3ccccc3)[nH]2)cc1	inactive
Cc1ccccc1NS(=O)(=O)c1ccc(C(=O)NCC(c2ccccc2)N(C)C)cc1 (stereo unspecified)	inactive
CC(C)c1c(C(=O)N/N=C/c2c[nH]c3ccccc23)nnn1-c1nonc1N	inactive
COc1ccc(-n2c(SCc3ccc([N+](=O)[O-])cc3)nnc2-c2ccc(C)cc2)cc1	inactive
CCCCCCCCCCOC(=O)Cn1c(COc2ccccc2C)[n+](C)c2ccccc21	inactive
CN(C)CCCN(C(=O)c1cc(-c2cccs2)nc2ccccc12)c1nc2ccc(F)cc2s1	inactive
Cc1csc2nc(=O)c3ccccc3n12	inactive
O=C(c1cnc2n(c1=O)CCS2)N1CCN(C(c2ccccc2)c2ccc(Cl)cc2)CC1 (stereo unspecified)	inactive
CS(=O)(=O)Nc1ccccc1C(=O)NC1CC2CCC1C2 (stereo unspecified)	inactive

Structure (SMILES)	outcome
NC(=NCCCCCCN=C(N)/N=C(\N)Nc1ccc(Cl)cc1)/N=C(\N)Nc1ccc(Cl)cc1	inactive
O=C(c1cc(-c2ccccc2)nc2ccccc12)N1CCN(c2ccccn2)CC1	inactive
CCOc1cc(S(=O)(=O)N(Cc2ccccc2)Cc2ccccc2)c(OCC)cc1-n1cnnn1	inactive
CC1CCN(Cc2c(C(=O)N/N=C/c3cccc(C(F)(F)F)c3)nnn2-c2nonc2N)CC1	inactive
CN(C(=O)COC(=O)c1cc([N+](=O)[O-])ccc1Sc1ccccc1)C1CCS(=O)(=O)C1 (stereo unspecified)	inactive
O=C(C(Cc1ccccc1)N1C(=O)c2ccccc2C1=O)N1c2ccccc2CCc2ccccc21 (stereo unspecified)	inactive
CCCOc1ccc(-c2c(C(=O)N/N=C/c3cccs3)nnn2-c2nonc2N)cc1	inactive
Nc1nonc1-n1nnc(C(=O)N/N=C/c2cccc(Cl)c2)c1CSc1ccc(Cl)cc1	inactive
Cc1ccc(/C=N/NC(=O)c2nnn(-c3nonc3N)c2C(C)C)o1	inactive
O=C(CCNS(=O)(=O)c1ccc2[nH]c(=O)oc2c1)NCc1ccccc1	inactive
CN1C(=O)/C(=C/c2cccc(Cl)c2)Sc2ccc(C(=O)N3CCOCC3)cc21	inactive
Cc1ccc2nc(N(CCN(C)C)C(=O)c3ccc4ccccc4c3)sc2c1	inactive
CC(/C=N\NC(=O)CN1CCN(S(=O)(=O)c2ccc(C)cc2)CC1)=C\c1ccccc1	inactive
CC(=O)c1ccc(-c2ccc(C(=O)N3CCC(C(N)=O)CC3)o2)cc1	inactive
Cc1ccc(OCCn2c3ccccc3n3nc(C)c(=O)nc23)cc1	inactive
